Each structure is given as a SMILES string. A number with no mark means an inactive call. Results filed as inconclusive are left out. Calls of active or inactive are those of the source. The call rests on the fitted dose curve; in most records, active means well fitted curve in the direction sought with a large enough effect; inconclusive means small, poorly fitted or top-dose-only effect, or another doubt; inactive means no such curve, though single readings can be large; an effect the other way counts as inactive or inconclusive.

The target of assay [1] is Glutathione peroxidase 1 (Homo sapiens) (UniProt P07203). Nature of the assay: Primary qHTS Assay for Inhibitors of Recombinant Selenoprotein Glutathione Peroxidase 1 (GPX1) (AID 1845191). Further: nearly all actives have a fitted effect of over 65% in size. On activity, negative = inhibition: on the % scale 0 is the no-effect control and ±100 the full control effect. The method, boiled down: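 GR-coupled assay: compounds preincubated 30 min at room temperature with GPX1, then reaction started with CHP; final 10 nM GPX1, 1 mM GSH, 0.5 mM CHP, 0.5 mM NADPH, 100 nM GR, 0.01% BSA, pH 7.5 Tris buffer. NADPH fluorescence (340/450 nm) read at 0 and 15 min.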

The target in assay [2] is Luciferin 4-monooxygenase (Photinus pyralis) (UniProt P08659). In words: Primary firefly luciferase (FLuc) qHTS assay for identification of artifact compounds. (AID 1845220). Further: nearly all actives have a fitted effect of over 60% in size.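 On activity change, negative = inhibition: series mostly up to about 54 µM; plate controls were DMSO vehicle for no effect and no enzyme for full effect.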 The method, boiled down:
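Enzymatic FLuc inhibition assay: compounds pre-exposed to luciferin/ATP (10 uM each) for 15 min, then purified P. pyralis enzyme at 10 nM added. Read-out: luminescence at 5 min.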

Assay [3] can be described thus: Primary fluorescence-based thiol-reactive (MSTI) qHTS assay for identification of artifact compounds. (AID 1845221). Further: nearly all actives have a fitted effect of over 65% in size. Further: potency means the concentration at half of the fitted maximal effect.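 On activity change, negative = thiol reactive: series mostly up to about 54 µM; thiol-reactive compounds lower the probe fluorescence signal.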 The method, boiled down:
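In PBS pH 7.4 with 2% DMSO, each compound met 4 uM MSTI for one hour at ambient temperature, shielded from light, before fluorescence detection.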

Assay [4] deals with Nanoluciferase (engineered Oplophorus gracilirostris luciferase). Nature of the assay: Primary Nanoluciferase (NLuc) qHTS assay for identification of artifact compounds. (AID 1845222). Further: potency means the concentration at half of the fitted maximal effect.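 On activity, negative = inhibition: NLuc secreted into diluted conditioned medium of S16 cells; series mostly up to about 54 µM; 0% = DMSO and -100% = no enzyme.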 The method, boiled down:
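S16 cell supernatant NLuc, 1:55; cpds qHTS; 15 min RT dark; Nano-Glo substrate 1:100, 5 min; luminescence; Hill fit of % inhibition.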

Assay [5] has as its target Phospholipid hydroperoxide glutathione peroxidase GPX4 (Homo sapiens) (UniProt P36969). Nature of the assay: Primary qHTS Assay for Inhibitors of Recombinant Selenoprotein Glutathione Peroxidase 4 (GPX4) (AID 1845192). Further: nearly all actives have a fitted effect of over 65% in size. Further: potency means the concentration at half of the fitted maximal effect. On activity change, negative = inhibition: series mostly up to about 50 µM; on the % scale 0 is the no-effect control and ±100 the full control effect. The method, boiled down:
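GR-coupled assay: recombinant GPX4 preincubated 30 min with compound at room temperature; final 200 nM GPX4, 1 mM GSH, 0.5 mM cumene hydroperoxide, 0.5 mM NADPH, 100 nM GR, 0.01% BSA, pH 7.5 Tris. NADPH fluorescence (340/450 nm) read at 0 and 15 min.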

Sequence of Phospholipid hydroperoxide glutathione peroxidase GPX4 (Homo sapiens) (P36969 whole entry, looked up): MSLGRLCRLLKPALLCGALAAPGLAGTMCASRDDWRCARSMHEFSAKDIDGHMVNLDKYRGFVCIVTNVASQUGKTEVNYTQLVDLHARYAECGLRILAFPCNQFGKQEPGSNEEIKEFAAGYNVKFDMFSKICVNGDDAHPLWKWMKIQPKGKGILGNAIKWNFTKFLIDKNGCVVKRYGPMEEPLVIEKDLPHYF
Sequence of Glutathione peroxidase 1 (Homo sapiens) (P07203 whole entry, looked up): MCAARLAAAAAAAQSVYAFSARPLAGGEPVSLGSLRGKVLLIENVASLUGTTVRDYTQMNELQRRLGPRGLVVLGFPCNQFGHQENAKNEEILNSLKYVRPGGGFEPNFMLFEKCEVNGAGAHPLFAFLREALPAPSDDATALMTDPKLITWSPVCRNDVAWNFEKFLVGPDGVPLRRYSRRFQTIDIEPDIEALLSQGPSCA

Take `Cc1cc(-c2ncc(CC(=O)Nc3ccc(-c4cnccn4)cn3)cc2C)ccn1`: the Potency entry in assay [1], in assay [2], in assay [3] and in assay [4] was “inactive” each time.

As to `CN(C)c1nc(Cc2ccc(NC(=O)c3ccc(C(F)(F)F)cc3)cc2)nc(N(C)C)c1CC(=O)O`, the Potency entry in assay [1], in assay [2] and in assay [3] was “inactive” each time.

For the compound `Cc1nc(C(=O)NCC(=O)O)c(O)c2ccc(Oc3ccccc3)cc12`, the Potency result in assay [1], in assay [5] and in assay [4] was “inactive” in each case.

On to `Cc1cccc(Nc2nc(N[C@@H]3CCCC[C@H]3N)ncc2C(N)=O)c1`, for which the Potency entry in assay [5] was “inactive”.

Regarding `CCn1c(-c2nonc2N)nc2cncc(CNC3CCNCC3)c21`, the Potency result in assay [1], in assay [5], in assay [2], in assay [3] and in assay [4] was “inactive” throughout.

As for `Cc1cc(C(C)Nc2ccccc2)c2nc(N3CCOCC3)cc(=O)n2c1` (configuration not stated), the Potency entry in assay [1], in assay [5] and in assay [3] was “inactive” in each case.

On to `O=C(CCCN1CCN(c2ccc(F)cc2)CC1)NC1c2ccccc2CSc2ccccc21` (configuration not stated), for which the Potency entry in assay [1], in assay [2] and in assay [3] was “inactive” in each case.

For the compound `Cc1cnc(CNC(=O)c2c(=O)c3ccc(N4CCCN(C)CC4)nc3n3c2sc2ccccc23)cn1`, the outcome in assay [1] is “inactive [at 9.52 µM]”. The activity change, negative = inhibition in assay [5] was -0.552% [at 9.73 µM]; in assay [2] it was 3.83% [at 11.6 µM]. Also, the activity change, negative = thiol reactive in assay [3] was 18.4% [at 11.5 µM]. In addition, the activity, negative = inhibition in assay [4] was 4.41% [at 11.6 µM].

`C[C@@H]1CCO[C@H]2Cn3cc(C(=O)NCc4ccc(F)cc4F)c(=O)c(O)c3C(=O)N12`: the Potency result in assay [1], in assay [5], in assay [2] and in assay [4] was “inactive” throughout.

Turning to `COc1nccc(-c2c(-c3ccc(F)cc3)ncn2C2CCC(O)CC2)n1` (configuration not stated), the Potency entry in assay [1], in assay [5], in assay [2], in assay [3] and in assay [4] was “inactive” each time.

For `C[C@H](c1ccc(F)cc1CCCC(=O)O)N(c1cc(F)ccc1F)S(=O)(=O)c1ccc(Cl)cc1`, the Potency entry in assay [1], in assay [5], in assay [2], in assay [3] and in assay [4] was “inactive” each time.

`CC1=C[C@@H]2[C@@H]([C@@H](O)C[C@@]3(C)[C@H]2C[C@@H](C)[C@]3(O)C(=O)CO)[C@@]2(C)Cc3cnn(-c4ccccc4)c3C=C12`: the Potency entry in assay [1], in assay [2], in assay [3] and in assay [4] was “inactive” each time.

For the compound `CNC(=O)c1cc(Oc2ccc(NC(=O)Nc3ccc(Cl)c(C(F)(F)F)c3)c(F)c2)ccn1`, the Potency result in assay [1], in assay [2] and in assay [3] was “inactive” throughout.

As to `CNc1nc(Nc2ccc(C(=O)N3CCOCC3)cc2OC)ncc1Cl`, the Potency result in assay [1], in assay [5], in assay [2], in assay [3] and in assay [4] was “inactive” in each case.

`CN1CCC(COc2cnc(-c3cccc(Cn4nc(-c5cccc(C#N)c5)ccc4=O)c3)nc2)CC1`: the Potency result in assay [1], in assay [2] and in assay [3] was “inactive” in each case.

For the compound `CCCCC(F)(F)[C@@]1(O)CC[C@H]2[C@H](CC(=O)[C@@H]2CCCCCCC(=O)O)O1`, the Potency entry in assay [1], in assay [5], in assay [2], in assay [3] and in assay [4] was “inactive” throughout.

With `CCCCn1c(=O)n(Cc2ccccc2F)c(=O)c2[nH]c(Cc3ccc(NC(C)=O)cc3)nc21`, the Potency entry in assay [1], in assay [5], in assay [2] and in assay [3] was “inactive” throughout. Besides, the Potency in assay [4] was 13.5 µM (active).

Take `O=C(c1ccc(C(=O)N2CCC(N3CCCC3)CC2)c(Nc2ccccc2)c1)N1CCC(N2CCCC2)CC1`: the Potency entry in assay [1], in assay [5], in assay [2] and in assay [4] was “inactive” in each case.

In the case of `C[C@@H](NC(=O)c1ncnc(N)c1Cl)c1ncc(C(=O)Nc2cc(C(F)(F)F)c(Cl)cn2)s1`, the Potency entry in assay [1], in assay [5], in assay [2], in assay [3] and in assay [4] was “inactive” each time.

In the case of `Nc1ccn([C@@H]2O[C@H](CO)[C@@H](O)[C@H]2O)c(=O)n1`, the Potency entry in assay [5] was “inactive”.

Regarding `CC1CCN(c2cc(N3CCN(C)CC3)ccc2NC(=O)c2cc(C#N)c[nH]2)CC1`, the Potency result in assay [5], in assay [2] and in assay [4] was “inactive” in each case.

Take `O=C(Nc1ccc(OC(F)(F)F)cc1)c1sccc1NCc1ccnc2ccccc12`: the Potency entry in assay [3] is “inactive”.

Turning to `COc1cc2ncnc(Nc3cc(Br)c(O)c(Br)c3)c2cc1OC`, the Potency entry in assay [2] is “inactive”. Further, in assay [3], the Potency was 6.7 µM (active).

Turning to `Cc1ccc(C(=O)N(CCCN)[C@@H](c2oc3cc(Cl)ccc3c(=O)c2Cc2ccccc2)C(C)C)cc1`, the Potency entry in assay [5] is “inactive”.

Take `CN1CC(=O)NC1=NC(=O)Nc1cccc(Cl)c1`: the Potency entry in assay [5] was “inactive”.

As to `NC(=O)c1noc([C@H](CCCC2CCCCC2)CC(=O)NO)n1`, the Potency entry in assay [5], in assay [2] and in assay [3] was “inactive” in each case.

Regarding `C[C@@]1(C(=O)Nc2ccc(F)nc2)CCCN1c1nc(Nc2cc(C3CC3)[nH]n2)c2cccn2n1`, the Potency entry in assay [2] and in assay [4] was “inactive” throughout.

Turning to `COc1nc(C)cnc1NS(=O)(=O)c1cccnc1-c1ccc(-c2nnco2)cc1`, the Potency entry in assay [5], in assay [2] and in assay [4] was “inactive” throughout.

Turning to `O=C1NC(=O)C(c2cnc3ccccn23)=C1c1cn2c3c(cccc13)CN(C(=O)N1CCOCC1)CC2`, the Potency result in assay [2] is “inactive”.

Consider `O=C(CC12CC3CC(CC(C3)C1)C2)Nc1cccc2nc(NCCNCCO)ccc12`, for which the Potency entry in assay [2], in assay [3] and in assay [4] was “inactive” throughout.

Regarding `NC(=O)c1ccc(N(C(N)=O)c2c(F)cccc2F)nc1-c1ccc(F)cc1F`, the Potency result in assay [5], in assay [2] and in assay [3] was “inactive” each time.

On to `CN1CCN(c2cccc(Nc3nc4c(-c5ccc(S(C)(=O)=O)cc5)cccn4n3)c2)CC1`, for which the Potency result in assay [5] and in assay [2] was “inactive” throughout.

As for `O=C1CCCC(=O)C1C(=O)c1ccc(C(F)(F)F)cc1[N+](=O)[O-]`, in assay [5], the Potency result was “inactive”.

On to `CCCCC[C@H](O)C=C[C@H]1[C@H](O)CC(=O)[C@H]1CC=CCCCC(=O)O`, for which the Potency entry in assay [5] is “inactive”.

Consider `CC(C)C[C@@H](C(=O)N[C@H](C(=O)OC1CCCC1)c1ccccc1)[C@H](O)C(=O)NO`, for which the Potency result in assay [5] is “inactive”.

As for `O=S(=O)(O)c1ccc2cc(N=Nc3cc(S(=O)(=O)O)c4cccnc4c3O)ccc2c1`, the Potency in assay [3] is 0.15 µM (active).

`Cc1ccc(C2=Nc3ccc(Cl)cc3OC2)cc1`: in assay [5], the Potency result was “inactive”.

For `C=C1c2cccc(O)c2C(O)=C2C(=O)[C@@]3(O)C(O)=C(C(N)=O)C(=O)[C@@H](N(C)C)[C@@H]3[C@@H](O)[C@H]12`, in assay [5], the Potency is 11.4 µM (active).

As to `CC[C@H](C)C(=O)O[C@H]1C[C@H](O)C=C2C=C[C@H](C)[C@H](CC[C@@H](O)C[C@@H](O)CC(=O)O)[C@H]21`, the Potency result in assay [5] was “inactive”.

In the case of `CN(C)c1ccc(-c2nc3ncc(Cl)c(N4CCN(CC(=O)Nc5nccs5)CC4)c3[nH]2)cc1`, the Potency result in assay [2] and in assay [4] was “inactive” each time.

As to `CC[C@H](CC#N)OC(=O)N[C@@H](C)c1cccc(NC(=O)Nc2ccc(-c3cnco3)c(OC)c2)c1`, the Potency entry in assay [2], in assay [3] and in assay [4] was “inactive” throughout.

On to `CN1C(=O)C[C@H](C(=O)N[C@@H](Cc2cnc[nH]2)C(=O)N2CCC[C@@H]2C(N)=O)NC1=O`, for which the Potency entry in assay [5] is “inactive”.

`CC(C)C[C@H](NC(=O)c1cc2ccccc2s1)C(=O)N1CCN(C(=O)[C@H](CO)NS(=O)(=O)c2ccc(Cl)cc2Cl)CC1`: in assay [5], the Potency result is “inactive”.

`CCc1cc(-c2n[nH]c(C)c2-c2ccc3c(c2)OCCO3)c(O)cc1O`: in assay [5], the Potency result is “inactive”.

Regarding `C[C@@H](O)[C@H]1C(=O)N2C(C(=O)OCOC(=O)C(C)(C)C)=C(SC3CN(C4=NCCS4)C3)[C@H](C)[C@H]12`, the Potency entry in assay [5] is “inactive”.

As for `CN(C)c1ccccc1CN1CCCN(Cc2ccccc2N(C)C)C1c1ccncc1`, the Potency result in assay [5] was “inactive”.

For the compound `NC1(C(=O)N[C@@H](CCO)c2ccc(Cl)cc2)CCN(c2ncnc3[nH]ccc23)CC1`, the Potency result in assay [5], in assay [2], in assay [3] and in assay [4] was “inactive” each time.

As to `Nc1ccc(-c2ccc3ncc4ccc(=O)n(-c5cccc(C(F)(F)F)c5)c4c3c2)cn1`, the Potency entry in assay [5], in assay [2] and in assay [3] was “inactive” throughout.

Consider `CCN(CC)CCCCNc1nc2cc(Cl)c(Cl)cc2nc1-c1ccc(-c2cccs2)s1`, for which the Potency in assay [5] is 20.2 µM (active).

For `N#Cc1ccc(Oc2ccc3c(c2)COB3O)cc1`, the Potency result in assay [5], in assay [2] and in assay [3] was “inactive” throughout.

`CN1c2ccccc2C(=O)N2CCc3c([nH]c4ccccc34)C21` (configuration not stated): the Potency result in assay [2], in assay [3] and in assay [4] was “inactive” in each case.

`CC1CNc2c(cccc2S(=O)(=O)N[C@@H](CCCN=C(N)N)C(=O)N2CC[C@@H](C)C[C@@H]2C(=O)O)C1` (some centres not stated): the Potency entry in assay [5] is “inactive”.

For `O=C(O)CCNc1cc(N2CCc3ccccc3CC2)nc(-c2ccccn2)n1`, the Potency result in assay [2], in assay [3] and in assay [4] was “inactive” in each case.

On to `COc1cc(F)c(C(C)C)cc1-c1ccc(C(F)(F)F)cc1CN1C(=O)O[C@H](c2cc(C(F)(F)F)cc(C(F)(F)F)c2)[C@@H]1C`, for which the Potency entry in assay [5] is “inactive”.

For the origin of these results see PubChem BioAssay (NCATS).
